In PubChem BioAssay (NCI):
About 79,000 compounds went through this panel and 15% of them were active in at least one assay; those are over-represented in the sample as a whole. A number with no mark means an inactive call. Active and inactive are the calls of the source. No stated cut-off is given here; in the data, active means growth inhibition above about 70%; inactive means the rest.

How the values were obtained:
[1] = NCI Yeast Anticancer Drug Screen. Data for the rad50 strain (AID 155);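 further: 0% = growth of vehicle-only cultures of the same strain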; conditions: S. cerevisiae rad50 strain growth inhibition, hits give high values
How it was run: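 Growth of the mutant yeast was measured after compound exposure and referenced to vehicle-treated cultures.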

[2] = NCI Yeast Anticancer Drug Screen. Data for the mec2-1 strain (AID 157); conditions: S. cerevisiae mec2-1 strain, hits give high values
How it was run: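 Test agents were screened against the mec2-1 yeast strain, with defined DNA repair or cell cycle alteration. Growth was scored as inhibition against vehicle-only controls.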

[3] = NCI Yeast Anticancer Drug Screen. Data for the sgs1 mgt1 strain (AID 161);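 further: 0% = growth of cultures given vehicle only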; conditions: S. cerevisiae sgs1 mgt1 strain, hits give high values
How it was run: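 Inhibition of yeast growth, normalised to vehicle-treated controls, is reported for a strain bearing genetic alterations in DNA damage repair.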

[4] = NCI Yeast Anticancer Drug Screen. Data for the cln2 rad14 strain (AID 165);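 further: 0% = growth equal to vehicle treated cultures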; conditions: S. cerevisiae cln2 rad14 strain, hits give high values
How it was run: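 Growth of compound-exposed yeast (cln2 rad14 genotype) measured and expressed as inhibition relative to vehicle.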

[5] = NCI Yeast Anticancer Drug Screen. Data for the bub3 strain (AID 167); conditions: S. cerevisiae bub3 mutant strain, hits give high values
How it was run: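 Whole-cell yeast assay. The mutant strain was incubated with compounds, and growth inhibition was determined by comparison with vehicle-treated cells.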

[6] = NCI Yeast Anticancer Drug Screen. Data for the mlh1 rad18 strain (AID 175); conditions: S. cerevisiae mlh1 rad18 strain growth inhibition, hits give high values
How it was run: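 In this whole-cell yeast screen, a strain with altered DNA damage repair is challenged with compound, and its growth is measured against matched vehicle-treated controls.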

[7] = at 5.0 µM (retest, dose inferred, filed as 0.5)
[8] = at 50.0 µM (retest, dose inferred, filed as 5.0)

Row | SMILES | growth inhibition [1, 7] | growth inhibition [1, 8] | growth inhibition ([1]; at 50.0 µM) | growth inhibition [2, 7] | growth inhibition [2, 8] | growth inhibition ([2]; at 50.0 µM) | growth inhibition [3, 7] | growth inhibition [3, 8] | growth inhibition ([3]; at 50.0 µM) | growth inhibition [4, 7] | growth inhibition [4, 8] | growth inhibition ([4]; at 50.0 µM) | growth inhibition [5, 7] | growth inhibition [5, 8] | growth inhibition ([5]; at 50.0 µM) | growth inhibition [6, 7] | growth inhibition [6, 8] | growth inhibition ([6]; at 50.0 µM)
1 | O=C(CBr)c1cc(-c2ccc(Cl)cc2)nc2ccccc12 | 86% (active) | 98% (active) | 98.9% (active) | 95% (active) | 99% (active) | 99% (active) | 100% (active) | 99% (active) | 99% (active) | 35% | 98% (active) | 98% (active) | 95% (active) | 99% (active) | 98.7% (active) | 97% (active) | 98% (active) | 98.8% (active)
2 | O=[N+]([O-])c1ccccc1CC(c1c[nH]c2ccccc12)c1c[nH]c2ccccc12 | 0% | 73% (active) | 86% (active) | -1% | 74% (active) | 80.7% (active) | -2% | 70% (active) | 82.9% (active) | 1% | 80% (active) | 78.9% (active) | -1% | 80% (active) | 55.8% | 1% | 81% (active) | 87.3% (active)
3 | O=C1OC(CCl)CC12CC(CCl)OC2=O (configuration not stated) | 1% | 2% | 93.7% (active) | -4% | 3% | 89.7% (active) | -1% | 1% | 94% (active) | -1% | 1% | 79.6% (active) | 0% | -3% | 96% (active) | -3% | 0% | 95.9% (active)
4 | CCCCOC(=O)c1ccc(O)c(OC)c1 | 3% | -13% | -19.8% | -10% | 4% | -3.2% | 0% | 6% | 5.25% | -5% | 2% | -43.9% | 85% (active) | 96% (active) | 95.7% (active) | 0% | 3% | -11.2%
5 | CCOC(=O)C(=O)C1CCCCC1=O (configuration not stated) | 9% | 95% (active) | 98.5% (active) | 6% | 98% (active) | 98.8% (active) | 5% | 92% (active) | 98.8% (active) | 21% | 98% (active) | 98.8% (active) | 6% | 98% (active) | 97% (active) | 11% | 98% (active) | 98.8% (active)
6 | COC(=O)C(=C(c1ccccc1)c1ccccc1)c1ccccc1 | 3% | -1% | 25.8% | 0% | 4% | 23.1% | 4% | -1% | 52% | 0% | 4% | 43.1% | -2% | -3% | 89.6% (active) | -3% | 7% | 35.6%
7 | COc1cc(C(c2cc3c(cc2O)OCO3)N2CCN(C(c3ccc(O)c(OC)c3)c3cc4c(cc3O)OCO4)CC2)ccc1O (configuration not stated) | -1% | 98% (active) | 99.2% (active) | 3% | 99% (active) | 99.3% (active) | -3% | 97% (active) | 99.5% (active) | 2% | 82% (active) | 96.7% (active) | -1% | 99% (active) | 99% (active) | 2% | 98% (active) | 98.5% (active)
8 | O=C1C/C(=C\c2ccccc2)C(=O)c2ccccc2N1 | 0% | 20% | 57.8% | -3% | 16% | 41.8% | -9% | 27% | 76% (active) | 1% | 6% | 33.6% | -23% | 19% | 67% | -18% | 18% | 60.5%
9 | COc1ccc(C(CC(=O)c2ccc(C)cc2)Sc2ccccc2N)cc1 (configuration not stated) | 46% | 51% | -9.65% | 52% | 52% | 4.5% | -16% | 26% | 26.5% | 44% | 40% | -15.2% | 36% | 17% | 27.5% | 35% | 50% | 8.35%
